Laboratory results reported in publication PMC10726135, “HNF4α isoforms regulate the circadian balance between carbohydrate and lipid metabolism in the liver”.
In all, about 18,000 sequences were measured (“log2 normalized intensity”: median about 0.36, highest 2% from about 7.3 on). The sample as a whole holds a higher share of the highest values than the screen did.

The sequences below were run against T1, HNF4alpha8 (COS-7 nuclear extract) (Homo sapiens, UniProt P41235-5 1-452) (assay: protein-binding microarray; COS-7 nuclear extract on double-stranded Agilent 4x180k PBM; binding buffer, salt, pH and temperature not given in the material; high values mean tight binding). Details: chain copies: 2; label: 3' end of strand 1 on the slide; dsDNA, one strand shown.
T1 sequence: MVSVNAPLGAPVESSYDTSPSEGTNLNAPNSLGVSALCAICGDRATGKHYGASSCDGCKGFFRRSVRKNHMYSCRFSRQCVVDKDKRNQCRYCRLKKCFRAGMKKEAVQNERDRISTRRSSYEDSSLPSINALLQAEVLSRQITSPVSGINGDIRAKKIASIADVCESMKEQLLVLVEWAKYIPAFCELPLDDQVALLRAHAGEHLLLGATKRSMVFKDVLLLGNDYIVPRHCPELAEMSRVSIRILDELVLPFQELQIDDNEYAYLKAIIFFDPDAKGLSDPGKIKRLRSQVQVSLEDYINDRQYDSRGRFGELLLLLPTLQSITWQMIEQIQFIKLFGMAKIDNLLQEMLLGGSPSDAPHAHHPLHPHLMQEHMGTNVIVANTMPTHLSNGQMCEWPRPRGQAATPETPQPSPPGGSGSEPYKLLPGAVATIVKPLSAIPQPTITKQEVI
How it was run: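 A custom Agilent SurePrint G3 4x180k array, spotted in quadruplicate with ~44,000 test sequences as ~60-nt oligonucleotides made double-stranded, was incubated with nuclear extracts. The extracts came from COS-7 cells transiently transfected by CaPO4 with a human HNF4α isoform expression vector. Bound HNF4α was imaged on an Agilent G2565CA scanner at 2-µm resolution, and the binding signal was taken as Agilent software's background-corrected, normalized gProcessedSignal.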

**Q.** How did the binding signal turn out when “TTTTCCACCCTCCCCTCCCCCTCCTCCCCTGCCTAGGGAGATTAGAGTATCGGTCGA” was run?
**A.** The binding signal was 7.22 log2 normalized intensity.

**Q.** Which binding signal does the source give for “GATAGATATGTTGAAGTGACTAAATGAGAAGCCTAGGGAGATTAGAGTATCGGTCGA” here?
**A.** Its binding signal is -0.611 log2 normalized intensity.

**Q.** Which binding signal does the source give for “GTCCCAGGGCAAAGGTCACCAGCTAAGCTGGCCTAGGGAGATTAGAGTATCGGTCGA” here?
**A.** The binding signal was 6.21 log2 normalized intensity.

**Q.** How did the binding signal turn out when “GCAGTGAGGGTGGGTTCAAAGGTCAGAAAAGCCTAGGGAGATTAGAGTATCGGTCGA” was run?
**A.** Its binding signal is 8.97 log2 normalized intensity.

**Q.** For “TCAGAGGAATGTCTGACCAACCTGTCCAAAGCCTAGGGAGATTAGAGTATCGGTCGA”, which binding signal is on record?
**A.** Its binding signal is -0.555 log2 normalized intensity.

**Q.** How did the binding signal turn out when “TGATCTTTGAAACATAACAGCAACAACACAGCCTAGGGAGATTAGAGTATCGGTCGA” was run?
**A.** Its binding signal is 0.241 log2 normalized intensity.

**Q.** “CTTTGCCCTCCCTAAATCCAGAGGTATTTGGCCTAGGGAGATTAGAGTATCGGTCGA” was tested. Which binding signal did it give?
**A.** The binding signal was 2.04 log2 normalized intensity.

**Q.** With “CCTCCAGCTACTCACTCTTCCCAAATAGGTGCCTAGGGAGATTAGAGTATCGGTCGA” as the sequence, how does the binding signal read?
**A.** Its binding signal is -0.273 log2 normalized intensity.

**Q.** Which binding signal does the source give for “GTTGGGCAGAAGGTGTTTCAGATGGACCAAGCCTAGGGAGATTAGAGTATCGGTCGA” here?
**A.** Its binding signal is 1.98 log2 normalized intensity.

**Q.** Which binding signal does the source give for “GACTGTCTTAGGAAAGAACAGGTCAAAGGTGCCTAGGGAGATTAGAGTATCGGTCGA” here?
**A.** The binding signal was 5.06 log2 normalized intensity.

**Q.** For “TCCTCTTCCCTACCCCCTGGGAGTAACCTGGCCTAGGGAGATTAGAGTATCGGTCGA”, which binding signal is on record?
**A.** The binding signal was 3.13 log2 normalized intensity.

**Q.** Which binding signal does the source give for “CCGCAGCGCTGGTGGCTGCAAGGTTTGTGTGCCTAGGGAGATTAGAGTATCGGTCGA” here?
**A.** Its binding signal is 0.472 log2 normalized intensity.

**Q.** “CAGAGCTGTCGTCCCAGGGCAAAGGTCACCGCCTAGGGAGATTAGAGTATCGGTCGA” was tested. Which binding signal did it give?
**A.** The binding signal was 8.47 log2 normalized intensity.

**Q.** Which binding signal does the source give for “AGTCTAACTTTGGACTTTTATGTTAAGATCGCCTAGGGAGATTAGAGTATCGGTCGA” here?
**A.** The binding signal was 2.93 log2 normalized intensity.

**Q.** Which binding signal does the source give for “CCGCCCACCCTTTTTTTTCTTTCTTTTCCCGCCTAGGGAGATTAGAGTATCGGTCGA” here?
**A.** The binding signal was 1.46 log2 normalized intensity.

**Q.** For “GTCTTATCTACCTGGCTTGTTTGCAAAGCAGCCTAGGGAGATTAGAGTATCGGTCGA”, which binding signal is on record?
**A.** The binding signal was 0.749 log2 normalized intensity.

**Q.** Which binding signal does the source give for “CAGCTTTGAAGTGCTTCCTGTGTATTTCTTGCCTAGGGAGATTAGAGTATCGGTCGA” here?
**A.** The binding signal was 1.27 log2 normalized intensity.

**Q.** With “TAGGGCCTTGCTATGGAGTGGACTTTGGCTGCCTAGGGAGATTAGAGTATCGGTCGA” as the sequence, how does the binding signal read?
**A.** The binding signal was 7.22 log2 normalized intensity.

**Q.** “TCCTCTCTCCCACAAGGGCAGCCCTGTTTAGCCTAGGGAGATTAGAGTATCGGTCGA” was tested. Which binding signal did it give?
**A.** The binding signal was -0.515 log2 normalized intensity.

**Q.** “CAACTCCAAAGTCCAAAGTCCAGTCTTATCGCCTAGGGAGATTAGAGTATCGGTCGA” was tested. Which binding signal did it give?
**A.** Its binding signal is 8.47 log2 normalized intensity.

**Q.** “TTTCTGTCCAGAGTTTAAATGACCTCTGCCGCCTAGGGAGATTAGAGTATCGGTCGA” was tested. Which binding signal did it give?
**A.** The binding signal was 4.72 log2 normalized intensity.

**Q.** For “AAGCACATACTTCTTCCTGTTTGACCTTCGGCCTAGGGAGATTAGAGTATCGGTCGA”, which binding signal is on record?
**A.** The binding signal was 5.61 log2 normalized intensity.

**Q.** How did the binding signal turn out when “GACACTTCCAGCCAAACCAGGTCATGCATTGCCTAGGGAGATTAGAGTATCGGTCGA” was run?
**A.** The binding signal was 0.387 log2 normalized intensity.

**Q.** How did the binding signal turn out when “GGGTTAGGCCTTTAGAGGATTTACTTATACGCCTAGGGAGATTAGAGTATCGGTCGA” was run?
**A.** Its binding signal is 0.821 log2 normalized intensity.

**Q.** For “CTGTACCCTATGCACCCCACAGTGCTGTTTGCCTAGGGAGATTAGAGTATCGGTCGA”, which binding signal is on record?
**A.** Its binding signal is 1.71 log2 normalized intensity.

**Q.** “TTTATCCTTTTTTGAAGGTTAAAGTCCATTGCCTAGGGAGATTAGAGTATCGGTCGA” was tested. Which binding signal did it give?
**A.** Its binding signal is 7.82 log2 normalized intensity.

**Q.** How did the binding signal turn out when “TATTTGCTCACCAGTGACCAATAATGTAATGCCTAGGGAGATTAGAGTATCGGTCGA” was run?
**A.** The binding signal was 0.199 log2 normalized intensity.

**Q.** For “AGCAAACACAAACTATGACCTTTGAAACTTGCCTAGGGAGATTAGAGTATCGGTCGA”, which binding signal is on record?
**A.** Its binding signal is 7.82 log2 normalized intensity.

**Q.** How did the binding signal turn out when “GGGGCCTAGCTTGTAAAGGGTAATCTGCTTGCCTAGGGAGATTAGAGTATCGGTCGA” was run?
**A.** The binding signal was -0.484 log2 normalized intensity.

**Q.** How did the binding signal turn out when “GGATAATGATAAAGAGATTGGACTTTGGCCGCCTAGGGAGATTAGAGTATCGGTCGA” was run?
**A.** Its binding signal is 9.44 log2 normalized intensity.

**Q.** For “ATGTGGTCAAAACTTTGTTTGAGTTCCAAAGCCTAGGGAGATTAGAGTATCGGTCGA”, which binding signal is on record?
**A.** The binding signal was 1.01 log2 normalized intensity.

**Q.** “ACAGGTGCTCTTTATCAGCACCAAGAACAAGCCTAGGGAGATTAGAGTATCGGTCGA” was tested. Which binding signal did it give?
**A.** Its binding signal is -0.837 log2 normalized intensity.

**Q.** Which binding signal does the source give for “TGGTGCTATCTTTGCTCACTGTAACCTTTGGCCTAGGGAGATTAGAGTATCGGTCGA” here?
**A.** The binding signal was 4.34 log2 normalized intensity.

**Q.** For “GTGTGTGGCCTGCACAGTTGCACAATGTCAGCCTAGGGAGATTAGAGTATCGGTCGA”, which binding signal is on record?
**A.** The binding signal was 0.815 log2 normalized intensity.

**Q.** With “TCACAATGGGGCATGACTTGTTATCACCTGGCCTAGGGAGATTAGAGTATCGGTCGA” as the sequence, how does the binding signal read?
**A.** The binding signal was 0.285 log2 normalized intensity.

**Q.** “CGCTGCGGGTCACGTGCCGCTGCGGGTCACGCCTAGGGAGATTAGAGTATCGGTCGA” was tested. Which binding signal did it give?
**A.** The binding signal was 2.61 log2 normalized intensity.

**Q.** Which binding signal does the source give for “CTTGGGGTCAAAGTACATCCCCTAAAACATGCCTAGGGAGATTAGAGTATCGGTCGA” here?
**A.** Its binding signal is 6.61 log2 normalized intensity.

**Q.** How did the binding signal turn out when “CACTCATGGTGTTTGCTTTGTGAAGGCTTAGCCTAGGGAGATTAGAGTATCGGTCGA” was run?
**A.** The binding signal was 0.417 log2 normalized intensity.

**Q.** For “CCCTGAGTAGTTCTTCTGGTTAGTTTTTCAGCCTAGGGAGATTAGAGTATCGGTCGA”, which binding signal is on record?
**A.** Its binding signal is 1.66 log2 normalized intensity.

**Q.** With “TGGTGCAAAGGTCAGGACAAGGCTCTGGTGGCCTAGGGAGATTAGAGTATCGGTCGA” as the sequence, how does the binding signal read?
**A.** The binding signal was 4.55 log2 normalized intensity.

**Q.** How did the binding signal turn out when “TTAGGAGGATGACAAAGAGCAAGTGACCCTGCCTAGGGAGATTAGAGTATCGGTCGA” was run?
**A.** Its binding signal is 4.46 log2 normalized intensity.

**Q.** “AATTCCTTTCAAACTGTATTGCTCAATGTCGCCTAGGGAGATTAGAGTATCGGTCGA” was tested. Which binding signal did it give?
**A.** The binding signal was 0.181 log2 normalized intensity.

**Q.** With “TTTATGACCTTTGACTGCAGAAGATAAGAAGCCTAGGGAGATTAGAGTATCGGTCGA” as the sequence, how does the binding signal read?
**A.** The binding signal was 4.5 log2 normalized intensity.
